PubChem BioAssay AID651703 (Broad Institute, 2012)
Hit rate of the full screen: of about 1,200 compounds, about 970 (81%) were called active. No rule for the calls is given here. So high a share suggests a set chosen from earlier hits. Only a sample is shown. Results with a measured potency or affinity are listed apart.

The molecules below were run against Transforming acidic coiled-coil-containing protein 3 (Homo sapiens) (UniProt Q9Y6A5) (assay: ARNT/TACC3 interaction disruptors, potency, confirmation, biochemical, AlphaScreen, cherry-picked samples (AID 651703;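 also: TACC3 partner is the GST-tagged E629A mutant dimer; hits lower the signal meaning they disrupt ARNT binding to TACC3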)). Details: AlphaScreen His-ARNT PAS-B / GST-TACC3 binding, luminescence; series mostly up to 68 µM; activity change, negative = inhibition: at the top concentration.

Activity change, negative = inhibition, inactive:
O=C(C[C@H]1CC[C@@H](NC(=O)c2ccccc2)[C@H](CO)O1)Nc1ccc(-c2ccccc2)cc1 -7.06%
O=C(C[C@@H]1CC[C@@H](NC(=O)c2ccccc2)[C@H](CO)O1)Nc1ccc(-c2ccccc2)cc1 -7.97%
O=C(N[C@H]1CC[C@@H](CCn2cc(-c3ccccc3)nn2)O[C@@H]1CO)c1cnccn1 -5.38%
CN1CCC(n2[nH]c(-c3ccccc3)c(Cc3ccccc3)c2=O)CC1 -10.5%
C[C@H]1CN([C@@H](C)CO)C(=O)c2cc(C#Cc3ccccn3)cnc2O[C@@H]1CN(C)Cc1ccccc1 -12.5%
C[C@@H]1CN([C@@H](C)CO)C(=O)c2cc(NC(=O)CCN3CCOCC3)ccc2O[C@@H]1CN(C)Cc1ccncc1 -3.85%
CC(C)NC(=O)N(C)C[C@H]1Oc2ccc(N(C)C)cc2CC(=O)N([C@@H](C)CO)C[C@@H]1C 0.668%
COc1ccc(-c2cnc3c(c2)C(=O)N([C@H](C)CO)C[C@@H](C)[C@H](CN(C)Cc2cccnc2)O3)cc1 -5.95%
COc1ccc(CN(C)C[C@@H]2Oc3ccc(NC(=O)Cn4cnnn4)cc3C(=O)N([C@@H](C)CO)C[C@H]2C)cc1 -9.62%
CC(C)NC(=O)Nc1ccc2c(c1)CC(=O)N([C@H](C)CO)C[C@H](C)[C@H](CN(C)S(=O)(=O)c1cccs1)O2 -14.9%
C[C@H](CO)N1C[C@H](C)[C@H](CN(C)C(=O)NC2CCCCC2)Oc2ccc(NS(=O)(=O)c3cccs3)cc2CC1=O -6.44%
Cc1cc(C)n2nc(-c3cccc(Br)c3)cc2n1 0.525%
N/C(=N\NS(=O)(=O)c1ccccc1Cl)c1ccccn1 -23%
S=c1[nH]nc(-c2cc3c(s2)-c2ccccc2CC3)o1 -31.4%
COc1cc2c(cc1OC)-c1cc(Nc3cccc(C)c3)nc(=O)n1CC2 5.52%
O=C(COC(=O)c1ccc([N+](=O)[O-])o1)NCc1ccccc1 -21.1%
NS(=O)(=O)c1ccc(CCNC(=O)COC(=O)c2ccc([N+](=O)[O-])o2)cc1 -30.5%
O=C(NCCc1ccccc1)c1ccc(=O)[nH]c1 -5.64%
NC(=O)CC(NC(=O)c1ccccc1)c1ccc(NCc2ccccn2)c([N+](=O)[O-])c1 (stereo not drawn) -13.6%
COc1cc(/C=N/NC(=O)CSc2n[nH]c(=O)[nH]c2=O)cc(OC)c1O -11%
O=C(c1cc(-c2ccccc2)on1)N1CCC(N2CCOCC2)CC1 -4.7%
O=C(c1cc(-c2ccccc2)on1)N1CCC(CO)CC1 -1.3%
Cc1[nH]c(=O)[nH]c(=O)c1/C=N/NC(=O)[C@H](C)NC(=O)OC(C)(C)C -1.1%
COc1ccc(-c2nnc(SCC(=O)NC3CC3)o2)cc1 -3.22%
COC(=O)C[C@@H]1CC[C@@H](NS(=O)(=O)c2ccc(OC)cc2)[C@H](CO)O1 -0.059%
Cc1[nH]cnc1CN1CCc2c(c3ccccc3n2C)C1=O -21.6%
COc1ccc(C(=O)Nc2nc3ccccc3[nH]2)cc1S(=O)(=O)N1CCOCC1 -27.7%
O=C(NCCCN1CCOCC1)c1cc(-c2ccccc2)on1 6.12%
O=C(NCCN1CCOCC1)c1cc(-c2ccccc2)on1 -3.9%
CCOc1cc2nc(-c3ccc(OC)c(OC)c3)nc(NCCCN3CCOCC3)c2cc1OC -5.91% [at 35 µM]
C#CCOCCOCCOCCNc1nc(N2CCN(C(=O)Cn3cc(CCCCN)nn3)CC2)nc(N2CCN(C(=O)[C@H](CCCCN)n3cc(CCCC)nn3)CC2)n1 -8.06%
C#CCOCCOCCOCCNc1nc(N2CCN(C(=O)C([C@@H](C)O)n3cc([C@@H](N)CCCCN)nn3)CC2)nc(N2CCN(C(=O)C([C@@H](C)O)n3cc([C@@H](N)CCCCN)nn3)CC2)n1 (stereo partly drawn) -11%
C#CCOCCOCCOCCNc1nc(N2CCN(C(=O)[C@H](CCC(=O)O)n3cc([C@@H](N)CCCCN)nn3)CC2)nc(N2CCN(C(=O)[C@H](CCCCN)n3cc([C@@H](N)CC(N)=O)nn3)CC2)n1 -14.6%
C#CCOCCOCCOCCNc1nc(N2CCN(C(=O)[C@H](CCCCN)n3cc([C@@H](N)CC(N)=O)nn3)CC2)nc(N2CCN(C(=O)[C@H](CCCCN)n3cc([C@@H](N)CC(N)=O)nn3)CC2)n1 -22%
CCOc1cc(C(=O)NC2CC(C)(C)NC(C)(C)C2)cc(OCC)c1OCC -3.7%
c1ccc(CN2CCN(CCCNc3ccc4nnc(-c5ccccc5)n4n3)CC2)cc1 -28.4%
Oc1cccc(CN2CCOCC2)c1O -3.34%
COc1ccc(C(=O)NNC(=O)Cc2coc3cc(OC)ccc23)cc1 -12.1%
CCN(/N=C/c1ccccc1)c1cc(=O)n(C)c(=O)[nH]1 -29.9%
O=C(Nc1ccccc1)N1CCCCN2[C@H](C1)[C@H](c1ccc(C#CC3CC3)cc1)[C@@H]2CO -25.8%
O=C(NCCCn1ccnc1)c1cc(-c2ccccc2)on1 -3.75%
CC(C)(C)c1cc(C(=O)NCCCn2ccnc2)cc(C(C)(C)C)c1 -17.3%
COc1ccc(-c2cnc3c(c2)C(=O)N([C@H](C)CO)C[C@H](C)[C@H](CN(C)Cc2cccnc2)O3)cc1 -2.08%
O=C(O)C1C2C=CC(C2)C1C(=O)NCCCn1ccnc1 (stereo not drawn) -5.06%
CN(c1ccc(C(=O)N2CCc3ccccc3C2)cc1)S(C)(=O)=O -30.6%
O=C(C1CC1)N1CCc2cc(Br)cc(S(=O)(=O)NCc3ccccn3)c21 -4.26%
CO[C@H]1CN(C)C(=O)c2cc(NS(=O)(=O)CC(F)(F)F)ccc2OC[C@H](C)N(Cc2cccnc2)C[C@@H]1C -3.73%
O=C(Nc1ccc(Br)cn1)c1cccc(C(=O)Nc2ccc(Br)cn2)c1 -24.4%
O=C(NC1Cc2ccccc2C1)c1cc(-c2ccccc2)on1 -0.19%
c1c[nH]c(CN2CCN(Cc3ncc[nH]3)CC2)n1 -24%
CC1(C)CC(=O)C=C(Nc2ccccc2N)C1 13.5%
O=c1[nH]cnc2c1C(c1ccccc1[N+](=O)[O-])c1c(nc[nH]c1=O)O2 -10.3%
O=C(NCCCCO)c1cc(-c2ccccc2)on1 -1.85%
O=C1CN(C(=O)COC(=O)c2ccc([N+](=O)[O-])o2)c2ccccc2N1 -18.7%
O=C(O)c1c[nH]c2c([N+](=O)[O-])cccc2c1=O -5.07%
O=C(N/N=C/c1c(Cl)nc2ccccn2c1=O)c1cccnc1 -20.1%
C[C@H](CO)N1C[C@H](C)[C@@H](CN(C)C(=O)Nc2ccc(C(F)(F)F)cc2)Oc2ncc(C3=CCCC3)cc2C1=O -28.6%
O=C(Nc1cnc2ccccc2c1)c1cc(-c2ccccc2)on1 -3.86%
CCOC(=O)N1CCN(C(=O)CSc2ccc3nnc(-c4ccccn4)n3n2)CC1 -23.3%
O=C(Nc1cccc(F)c1)c1cccnc1NCCc1ccccc1 -12.3%
Cc1ccc(C2=CSC3=NS(=O)(=O)CCN23)cc1 -17.9%
O=C(Nc1ccc2nc(-c3ccccn3)[nH]c2c1)C1CCCCC1 -26.6%
O=C(NN=C1CCCC1)c1ccc(O)cc1O -19%
